Key:
[1] = molecular target: Mitogen-activated protein kinase 3 (Homo sapiens) (UniProt P27361); conditions: at 1 µM;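 also: values are mean percent inhibition of MAPK3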
[2] = molecular target: SRSF protein kinase 3 (Homo sapiens) (UniProt Q9UPE1); conditions: at 0.1 µM
[3] = molecular target: SRSF protein kinase 3 (Homo sapiens) (UniProt Q9UPE1); conditions: at 1 µM
[4] = molecular target: Mitogen-activated protein kinase 14 (Homo sapiens) (UniProt Q16539); conditions: at 0.1 µM
[5] = molecular target: Mitogen-activated protein kinase 14 (Homo sapiens) (UniProt Q16539); conditions: at 1 µM
[6] = molecular target: Mitogen-activated protein kinase 11 (Homo sapiens) (UniProt Q15759); conditions: at 0.1 µM
[7] = molecular target: Mitogen-activated protein kinase 11 (Homo sapiens) (UniProt Q15759); conditions: at 1 µM
[8] = molecular target: T1, Mitogen-activated protein kinase 13 (Homo sapiens) (UniProt O15264); conditions: at 0.1 µM
T1 sequence (whole entry): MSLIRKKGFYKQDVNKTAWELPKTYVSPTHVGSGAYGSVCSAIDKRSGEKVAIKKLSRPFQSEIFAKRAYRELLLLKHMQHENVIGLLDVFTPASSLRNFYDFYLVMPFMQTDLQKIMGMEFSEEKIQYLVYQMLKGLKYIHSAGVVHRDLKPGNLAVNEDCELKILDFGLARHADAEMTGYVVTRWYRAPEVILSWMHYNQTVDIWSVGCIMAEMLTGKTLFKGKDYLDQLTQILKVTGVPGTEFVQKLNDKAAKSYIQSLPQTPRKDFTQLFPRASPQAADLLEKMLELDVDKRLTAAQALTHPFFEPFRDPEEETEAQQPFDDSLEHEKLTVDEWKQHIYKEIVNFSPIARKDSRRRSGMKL

[9] = molecular target: T1, Mitogen-activated protein kinase 13 (Homo sapiens); conditions: at 1 µM
[10] = molecular target: T2, Mitogen-activated protein kinase 12 (Homo sapiens) (UniProt P53778); conditions: at 0.1 µM
T2 sequence (whole entry): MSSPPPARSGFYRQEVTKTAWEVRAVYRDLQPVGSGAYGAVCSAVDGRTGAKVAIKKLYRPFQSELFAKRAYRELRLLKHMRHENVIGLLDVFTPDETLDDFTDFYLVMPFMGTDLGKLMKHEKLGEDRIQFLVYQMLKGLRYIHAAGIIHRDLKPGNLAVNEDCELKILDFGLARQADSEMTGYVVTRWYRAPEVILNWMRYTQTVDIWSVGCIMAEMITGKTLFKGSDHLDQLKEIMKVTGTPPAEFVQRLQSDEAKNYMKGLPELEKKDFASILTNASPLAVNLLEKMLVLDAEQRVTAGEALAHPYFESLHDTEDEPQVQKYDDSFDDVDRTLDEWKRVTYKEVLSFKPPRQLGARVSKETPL

[11] = molecular target: T2, Mitogen-activated protein kinase 12 (Homo sapiens); conditions: at 1 µM
[12] = molecular target: SRSF protein kinase 1 (Homo sapiens) (UniProt Q96SB4); conditions: at 0.1 µM
[13] = molecular target: SRSF protein kinase 1 (Homo sapiens) (UniProt Q96SB4); conditions: at 1 µM
[14] = molecular target: Phosphatidylinositol 4,5-bisphosphate 3-kinase catalytic subunit alpha isoform (Homo sapiens) (UniProt P42336); conditions: at 0.1 µM
[15] = molecular target: Phosphatidylinositol 4,5-bisphosphate 3-kinase catalytic subunit alpha isoform (Homo sapiens) (UniProt P42336); conditions: at 1 µM
[16] = molecular target: T3, Phosphatidylinositol 4,5-bisphosphate 3-kinase catalytic subunit delta isoform (Homo sapiens) (UniProt O00329); conditions: at 0.1 µM
T3 sequence (whole entry): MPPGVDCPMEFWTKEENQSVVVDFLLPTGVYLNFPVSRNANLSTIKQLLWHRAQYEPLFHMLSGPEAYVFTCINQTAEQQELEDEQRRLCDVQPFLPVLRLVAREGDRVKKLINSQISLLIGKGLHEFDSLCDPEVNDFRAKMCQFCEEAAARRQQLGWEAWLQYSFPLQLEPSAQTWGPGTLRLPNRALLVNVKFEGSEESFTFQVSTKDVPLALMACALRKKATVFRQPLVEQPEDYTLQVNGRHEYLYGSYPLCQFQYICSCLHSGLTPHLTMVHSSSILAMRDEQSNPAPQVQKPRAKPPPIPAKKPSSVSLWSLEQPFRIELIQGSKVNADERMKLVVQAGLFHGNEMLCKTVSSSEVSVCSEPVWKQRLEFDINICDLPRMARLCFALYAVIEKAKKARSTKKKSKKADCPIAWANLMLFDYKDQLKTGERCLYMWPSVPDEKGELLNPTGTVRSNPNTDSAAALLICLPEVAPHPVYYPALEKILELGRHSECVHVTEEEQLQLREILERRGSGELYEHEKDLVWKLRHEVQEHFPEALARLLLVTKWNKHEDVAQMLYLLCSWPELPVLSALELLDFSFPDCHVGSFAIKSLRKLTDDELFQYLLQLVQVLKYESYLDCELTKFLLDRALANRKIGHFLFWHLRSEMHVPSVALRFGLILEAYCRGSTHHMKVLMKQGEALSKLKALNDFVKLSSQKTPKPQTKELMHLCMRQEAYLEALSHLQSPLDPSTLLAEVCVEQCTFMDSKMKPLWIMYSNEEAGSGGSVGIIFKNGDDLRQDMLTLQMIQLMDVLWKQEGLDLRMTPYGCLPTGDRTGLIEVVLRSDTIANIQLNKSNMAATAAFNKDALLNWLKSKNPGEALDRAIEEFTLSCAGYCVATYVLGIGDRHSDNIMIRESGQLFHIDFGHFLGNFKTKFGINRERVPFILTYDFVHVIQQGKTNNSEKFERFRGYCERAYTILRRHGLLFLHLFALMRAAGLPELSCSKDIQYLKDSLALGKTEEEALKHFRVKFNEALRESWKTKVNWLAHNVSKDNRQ

[17] = molecular target: T3, Phosphatidylinositol 4,5-bisphosphate 3-kinase catalytic subunit delta isoform (Homo sapiens); conditions: at 1 µM
[18] = molecular target: Phosphatidylinositol 4-kinase beta (Homo sapiens) (UniProt Q9UBF8); conditions: at 0.1 µM
[19] = molecular target: Phosphatidylinositol 4-kinase beta (Homo sapiens) (UniProt Q9UBF8); conditions: at 1 µM
[20] = molecular target: Sphingosine kinase 1 (Homo sapiens) (UniProt Q9NYA1); conditions: at 0.1 µM;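 also: mean percent inhibition of SPHK1 activity, measured within the GSK PKIS screening panel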
Chain of Sphingosine kinase 1 (Homo sapiens) (Q9NYA1 whole entry): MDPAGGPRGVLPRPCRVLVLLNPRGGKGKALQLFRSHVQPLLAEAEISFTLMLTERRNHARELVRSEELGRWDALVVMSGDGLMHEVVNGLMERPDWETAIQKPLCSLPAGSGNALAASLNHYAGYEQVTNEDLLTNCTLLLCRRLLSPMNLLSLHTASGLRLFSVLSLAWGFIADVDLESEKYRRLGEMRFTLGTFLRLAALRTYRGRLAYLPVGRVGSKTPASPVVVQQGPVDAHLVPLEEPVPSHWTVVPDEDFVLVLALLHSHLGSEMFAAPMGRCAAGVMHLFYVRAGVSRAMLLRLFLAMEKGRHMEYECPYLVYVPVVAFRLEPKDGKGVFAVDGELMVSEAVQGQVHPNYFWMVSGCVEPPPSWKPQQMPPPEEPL

Chain of Phosphatidylinositol 4-kinase beta (Homo sapiens) (Q9UBF8 2-816 limits assumed): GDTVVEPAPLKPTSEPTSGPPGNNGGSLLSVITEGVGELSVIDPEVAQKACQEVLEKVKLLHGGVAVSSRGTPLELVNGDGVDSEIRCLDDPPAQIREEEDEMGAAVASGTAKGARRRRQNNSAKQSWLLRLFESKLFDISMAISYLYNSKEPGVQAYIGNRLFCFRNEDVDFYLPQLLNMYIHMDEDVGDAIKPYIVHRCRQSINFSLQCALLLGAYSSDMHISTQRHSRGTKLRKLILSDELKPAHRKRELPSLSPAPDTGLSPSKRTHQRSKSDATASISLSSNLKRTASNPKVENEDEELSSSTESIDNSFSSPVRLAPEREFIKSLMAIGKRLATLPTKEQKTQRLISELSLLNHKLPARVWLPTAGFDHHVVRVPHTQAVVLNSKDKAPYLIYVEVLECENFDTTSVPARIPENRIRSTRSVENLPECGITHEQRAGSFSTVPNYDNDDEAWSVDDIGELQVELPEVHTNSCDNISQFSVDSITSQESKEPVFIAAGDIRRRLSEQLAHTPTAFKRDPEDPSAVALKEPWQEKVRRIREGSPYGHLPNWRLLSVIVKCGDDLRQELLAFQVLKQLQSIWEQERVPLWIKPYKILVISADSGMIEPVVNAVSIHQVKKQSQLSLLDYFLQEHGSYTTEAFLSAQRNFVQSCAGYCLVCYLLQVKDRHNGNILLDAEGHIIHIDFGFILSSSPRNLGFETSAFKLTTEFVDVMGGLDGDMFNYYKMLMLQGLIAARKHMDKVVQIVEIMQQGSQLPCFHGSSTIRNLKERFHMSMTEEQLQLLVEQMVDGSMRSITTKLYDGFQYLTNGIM
Chain of SRSF protein kinase 1 (Homo sapiens) (Q96SB4 whole entry, canonical isoform): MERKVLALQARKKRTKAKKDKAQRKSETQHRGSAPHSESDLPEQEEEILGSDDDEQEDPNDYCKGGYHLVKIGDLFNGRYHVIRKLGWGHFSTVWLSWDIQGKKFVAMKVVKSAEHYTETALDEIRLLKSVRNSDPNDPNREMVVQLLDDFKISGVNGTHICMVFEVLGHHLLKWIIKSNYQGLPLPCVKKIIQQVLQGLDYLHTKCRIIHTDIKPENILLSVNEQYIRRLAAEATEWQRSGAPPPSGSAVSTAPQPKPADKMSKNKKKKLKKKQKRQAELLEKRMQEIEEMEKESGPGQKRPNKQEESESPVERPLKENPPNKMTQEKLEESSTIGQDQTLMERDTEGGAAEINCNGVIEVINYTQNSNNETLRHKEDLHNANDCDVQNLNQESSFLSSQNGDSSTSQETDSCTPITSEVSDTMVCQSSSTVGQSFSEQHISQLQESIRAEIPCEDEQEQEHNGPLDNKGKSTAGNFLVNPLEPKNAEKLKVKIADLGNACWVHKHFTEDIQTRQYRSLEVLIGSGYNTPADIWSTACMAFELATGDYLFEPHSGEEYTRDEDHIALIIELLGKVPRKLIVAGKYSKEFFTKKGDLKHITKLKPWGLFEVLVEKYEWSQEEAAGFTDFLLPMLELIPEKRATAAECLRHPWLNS
Chain of SRSF protein kinase 3 (Homo sapiens) (Q9UPE1 whole entry): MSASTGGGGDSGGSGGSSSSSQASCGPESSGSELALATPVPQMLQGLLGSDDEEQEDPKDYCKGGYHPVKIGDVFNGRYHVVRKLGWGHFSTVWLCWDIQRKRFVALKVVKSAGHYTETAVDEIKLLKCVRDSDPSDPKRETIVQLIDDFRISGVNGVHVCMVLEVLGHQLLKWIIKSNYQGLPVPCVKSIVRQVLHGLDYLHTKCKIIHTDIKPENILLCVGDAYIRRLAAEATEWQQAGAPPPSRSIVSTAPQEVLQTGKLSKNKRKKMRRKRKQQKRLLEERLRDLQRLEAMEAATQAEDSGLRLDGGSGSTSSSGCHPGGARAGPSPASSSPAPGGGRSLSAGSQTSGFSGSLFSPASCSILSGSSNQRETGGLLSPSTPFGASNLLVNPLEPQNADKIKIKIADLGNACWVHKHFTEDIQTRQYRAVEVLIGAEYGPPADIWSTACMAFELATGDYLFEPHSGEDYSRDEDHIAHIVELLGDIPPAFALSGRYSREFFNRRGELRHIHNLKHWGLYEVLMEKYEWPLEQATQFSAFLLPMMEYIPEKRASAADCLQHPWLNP
Chain of Phosphatidylinositol 4,5-bisphosphate 3-kinase catalytic subunit alpha isoform (Homo sapiens) (P42336 whole entry, canonical isoform): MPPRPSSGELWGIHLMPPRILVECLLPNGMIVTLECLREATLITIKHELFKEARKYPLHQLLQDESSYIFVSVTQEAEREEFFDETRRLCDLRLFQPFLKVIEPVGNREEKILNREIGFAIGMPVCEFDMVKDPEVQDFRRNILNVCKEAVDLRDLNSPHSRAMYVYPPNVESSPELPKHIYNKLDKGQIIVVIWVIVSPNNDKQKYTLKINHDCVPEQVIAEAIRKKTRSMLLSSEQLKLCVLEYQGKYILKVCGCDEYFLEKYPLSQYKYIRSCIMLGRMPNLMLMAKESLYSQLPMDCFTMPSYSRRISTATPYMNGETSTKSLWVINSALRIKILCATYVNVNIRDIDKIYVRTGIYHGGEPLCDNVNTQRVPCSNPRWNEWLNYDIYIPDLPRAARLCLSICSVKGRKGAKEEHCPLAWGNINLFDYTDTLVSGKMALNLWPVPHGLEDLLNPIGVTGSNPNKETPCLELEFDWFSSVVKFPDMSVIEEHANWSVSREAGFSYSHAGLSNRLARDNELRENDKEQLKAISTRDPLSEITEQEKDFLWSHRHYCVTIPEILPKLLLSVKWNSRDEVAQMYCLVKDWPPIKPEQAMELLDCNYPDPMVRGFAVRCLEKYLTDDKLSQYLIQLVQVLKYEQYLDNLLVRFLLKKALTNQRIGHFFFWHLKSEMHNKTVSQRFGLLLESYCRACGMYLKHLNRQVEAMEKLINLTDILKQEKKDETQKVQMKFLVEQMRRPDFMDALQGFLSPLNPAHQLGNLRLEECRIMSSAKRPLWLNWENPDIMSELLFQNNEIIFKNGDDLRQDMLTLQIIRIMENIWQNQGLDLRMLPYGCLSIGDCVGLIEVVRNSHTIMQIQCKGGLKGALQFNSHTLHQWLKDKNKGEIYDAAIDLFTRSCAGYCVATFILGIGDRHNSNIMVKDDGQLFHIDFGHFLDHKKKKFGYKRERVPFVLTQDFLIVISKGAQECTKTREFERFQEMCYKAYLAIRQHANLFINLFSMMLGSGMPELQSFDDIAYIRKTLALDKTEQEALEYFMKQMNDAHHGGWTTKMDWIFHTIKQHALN
Chain of Mitogen-activated protein kinase 11 (Homo sapiens) (Q15759 whole entry): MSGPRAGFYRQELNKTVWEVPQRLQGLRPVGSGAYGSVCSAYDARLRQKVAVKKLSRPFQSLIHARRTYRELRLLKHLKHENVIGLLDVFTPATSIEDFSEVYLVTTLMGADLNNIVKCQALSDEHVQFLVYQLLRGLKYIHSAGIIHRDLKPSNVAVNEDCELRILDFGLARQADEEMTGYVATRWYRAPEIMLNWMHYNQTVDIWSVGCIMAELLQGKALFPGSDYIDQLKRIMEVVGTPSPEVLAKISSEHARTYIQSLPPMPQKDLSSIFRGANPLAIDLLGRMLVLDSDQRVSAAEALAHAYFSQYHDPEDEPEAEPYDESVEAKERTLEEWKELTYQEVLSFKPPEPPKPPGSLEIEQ
Chain of Mitogen-activated protein kinase 3 (Homo sapiens) (P27361 whole entry): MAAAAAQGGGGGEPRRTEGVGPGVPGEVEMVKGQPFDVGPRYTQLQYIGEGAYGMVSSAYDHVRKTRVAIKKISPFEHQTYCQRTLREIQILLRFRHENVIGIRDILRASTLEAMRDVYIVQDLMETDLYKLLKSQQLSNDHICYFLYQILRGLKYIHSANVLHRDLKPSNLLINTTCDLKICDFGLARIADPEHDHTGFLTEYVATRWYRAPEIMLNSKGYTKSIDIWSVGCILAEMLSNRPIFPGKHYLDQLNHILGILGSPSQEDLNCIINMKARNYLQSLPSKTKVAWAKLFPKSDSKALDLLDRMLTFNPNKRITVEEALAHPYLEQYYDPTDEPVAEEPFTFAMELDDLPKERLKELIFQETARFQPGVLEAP
Chain of Mitogen-activated protein kinase 14 (Homo sapiens) (Q16539 whole entry): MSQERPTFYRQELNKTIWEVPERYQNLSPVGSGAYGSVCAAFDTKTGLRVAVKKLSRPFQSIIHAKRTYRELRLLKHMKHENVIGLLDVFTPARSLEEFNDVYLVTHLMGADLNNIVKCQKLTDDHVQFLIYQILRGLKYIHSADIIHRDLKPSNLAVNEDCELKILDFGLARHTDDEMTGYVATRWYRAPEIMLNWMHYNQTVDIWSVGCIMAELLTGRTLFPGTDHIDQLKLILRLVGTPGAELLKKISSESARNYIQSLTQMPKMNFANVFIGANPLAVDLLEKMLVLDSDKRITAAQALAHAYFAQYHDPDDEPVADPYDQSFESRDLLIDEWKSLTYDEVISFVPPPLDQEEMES

SMILES | inhibition [1] [%] | inhibition [2] [%] | inhibition [3] [%] | inhibition [4] [%] | inhibition [5] [%] | inhibition [6] [%] | inhibition [7] [%] | inhibition [8] [%] | inhibition [9] [%] | inhibition [10] [%] | inhibition [11] [%] | inhibition [12] [%] | inhibition [13] [%] | inhibition [14] [%] | inhibition [15] [%] | inhibition [16] [%] | inhibition [17] [%] | inhibition [18] [%] | inhibition [19] [%] | inhibition [20] [%]
COc1ccc2cc(-c3c(-c4ccncc4)nc(-c4ccc([S+](C)[O-])cc4C)n3C)ccc2c1 (stereo not given) | 0.97 | -0.41 | 0.96 | 8.81 | 8.45 | -1.91 | 9.09 | 0.73 | -0.19 | -2.44 | -0.09 | -0.31 | -0.89 | -2.02 | -0.83 | -2.38 | -1.78 | 2.91 | -0.88 | -0.09
O=C(Nc1ccc(Oc2ccc3[nH]c(NC(=O)c4ccccc4)nc3c2)cc1)Nc1cc(C(F)(F)F)ccc1F | 3.58 | 4.8 | 50.7 | 11.1 | 40 | 5.44 | 32.5 | 1.65 | 3.87 | -0.11 | 3.12 | -0.76 | 7.91 | 0.59 | 8.12 | -0.81 | 8.31 | 1.83 | -2.27 | 0.81
NC(=O)c1cc(-c2ccncc2)cc(-c2ccccc2)c1N | 5.5 | -0.96 | -0.93 | 6.9 | 14.9 | 6.98 | 14.8 | 2.69 | 5.81 | 0.76 | 3.34 | -1.6 | -0.84 | 4.53 | 6.5 | 3.68 | 5.3 | 0.64 | 3.86 | -0.86
CN(C)c1ccc2c(c1)/C(=C/Nc1ccc(S(N)(=O)=O)cc1)C(=O)N2 | 2.21 | -1.98 | -1.04 | 1.18 | 2.39 | 1.4 | 0.72 | 6.36 | 1.98 | 2.6 | 1.82 | -1.68 | -2.04 | 0.45 | 4.82 | 0.7 | 4.54 | -6.01 | 3.23 | 3.41
CNC(=O)c1cncc(/C=C/c2c(C)cccc2C)c1 | 3.65 | -0.82 | 2.87 | 1.86 | 7.55 | 0.94 | 2.24 | -0.85 | -0.13 | -0.99 | -0.37 | 0.32 | 0.21 | -1.85 | -3.99 | -1.64 | -1.98 | 3.95 | 0.59 | 0.03
COc1cc(Nc2ncc3c(C)nc(-c4cccc(Oc5ccccc5)c4)n3n2)cc(OC)c1OC | 5.07 | 0.17 | 1.56 | 0.66 | 4.12 | 0.51 | 4.42 | 0.98 | 2.5 | 0.18 | 0.85 | -2.01 | -3.6 | 0.78 | 1.96 | 0.25 | 2.99 | 2.58 | 2.46 | -1.6
O=C(Nc1n[nH]c2cc(-c3ccccc3)ccc12)C1CC1 | 4.97 | -0.47 | -0.2 | 4.83 | 11.2 | 4.66 | 6.34 | 3.31 | 5.86 | 6.09 | 3.52 | -1.71 | -1.41 | 2.18 | 4.34 | 1.72 | 4.03 | -5.9 | 0.66 | -0.8
O=C(Nc1n[nH]c2nc(-c3ccco3)ccc12)C1CC1 | 1.35 | 0.39 | 4.26 | 1.96 | 5.5 | 1.81 | 1.59 | 1.26 | 1.37 | 5.77 | 0.97 | -1.07 | -1.33 | -1.36 | 0.99 | -0.99 | 1.03 | 3.38 | 1.68 | -0.31
CCS(=O)(=O)c1ccc(OC)c(Nc2ncc(-c3cccc(-c4ccccc4F)c3)o2)c1 | 0.15 | 0.74 | 1.45 | 5.17 | 8.57 | 0.03 | 4.77 | 3.85 | -0.94 | -2.59 | 0.18 | 0.1 | 2.33 | 1.85 | 2.73 | 2.24 | 5.89 | -1.01 | -4.05 | 4.17
NC(=O)c1cc(-c2ccc(F)cc2)cc(-c2ccncc2)c1N | 3.05 | -2.8 | -1.27 | 6.13 | 8.6 | 2.26 | 5.45 | 2.57 | 3.93 | 4.51 | 3.29 | -2.19 | -2.78 | 3.84 | 22.8 | 2.48 | 4.83 | -4.18 | -2.52 | -2.79
CCC(=O)Nc1ccc(C)c(-c2ccc(C(=O)NCC3CC3)cc2)c1 | 1.57 | -1.41 | -1.57 | 20.1 | 62.9 | 6.54 | 36.8 | 3.68 | 3.22 | 2.95 | 4.44 | -3.31 | -2.74 | 2.7 | 0.64 | 0.57 | -0.59 | -0.74 | -0.15 | -3.42
O=C(Nc1n[nH]c2nc(-c3ccc(O)cc3)c(Br)cc12)C1CC1 | 5.57 | -1.04 | 7.81 | 6.42 | 16 | 11.1 | 38.8 | 8.19 | 32.6 | 1.76 | 16.6 | -0.67 | 0.36 | 6.93 | 6 | 3.58 | 6.8 | -5.7 | 3.27 | -0.06

Source: ChEMBL document CHEMBL1961873, “Compounds: GSK PKIS; Assays: Nanosyn kinase panel” (2012)
